compound: C#CCNC(=O)CCSSCCC(=O)NCCc1ccc(C=O)c(C=O)c1; experiment: lysine labeling ratio R10:1 (500 µM / 50 µM probe), SILAC-ABPP in living cells; higher = lower intrinsic lysine reactivity toward the probe, active = 2 or less; details: HeLa; probe concentrations 500 vs 50 µM
Procedure, shortened: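 In PBS at room temperature, living HeLa cells grown with SILAC light or heavy labels were treated with 50 µM or 500 µM of an alkyne-tagged, disulfide-linked lysine probe, with label swaps in both directions. Analysis was by LC-MS/MS on a TIMS-TOF Pro after click to biotin-azide, neutravidin capture and DTT release. For each lysine, R is the median across forward and reverse replicates of the filtered median high-probe/low-probe MS1 peptide ratio, capped at 20.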

Sequence of UniProt P21589 (P21589 whole entry): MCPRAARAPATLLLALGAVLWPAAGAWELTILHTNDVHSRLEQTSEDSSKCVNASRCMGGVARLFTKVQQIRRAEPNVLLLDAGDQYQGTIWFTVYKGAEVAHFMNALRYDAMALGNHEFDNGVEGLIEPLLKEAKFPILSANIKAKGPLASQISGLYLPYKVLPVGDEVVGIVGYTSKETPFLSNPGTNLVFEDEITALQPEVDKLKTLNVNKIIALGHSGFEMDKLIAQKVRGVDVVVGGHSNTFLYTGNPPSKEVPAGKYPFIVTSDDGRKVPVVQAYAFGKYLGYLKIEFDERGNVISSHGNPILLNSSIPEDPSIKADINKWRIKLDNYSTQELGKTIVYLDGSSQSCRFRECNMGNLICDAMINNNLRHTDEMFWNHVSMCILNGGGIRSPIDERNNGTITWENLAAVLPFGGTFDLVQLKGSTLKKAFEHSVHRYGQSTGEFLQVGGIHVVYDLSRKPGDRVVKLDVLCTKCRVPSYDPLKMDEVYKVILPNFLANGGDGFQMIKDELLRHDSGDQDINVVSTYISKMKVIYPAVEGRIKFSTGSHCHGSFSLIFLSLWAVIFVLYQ
Sequence of UniProt Q9HCU4 (Q9HCU4 whole entry): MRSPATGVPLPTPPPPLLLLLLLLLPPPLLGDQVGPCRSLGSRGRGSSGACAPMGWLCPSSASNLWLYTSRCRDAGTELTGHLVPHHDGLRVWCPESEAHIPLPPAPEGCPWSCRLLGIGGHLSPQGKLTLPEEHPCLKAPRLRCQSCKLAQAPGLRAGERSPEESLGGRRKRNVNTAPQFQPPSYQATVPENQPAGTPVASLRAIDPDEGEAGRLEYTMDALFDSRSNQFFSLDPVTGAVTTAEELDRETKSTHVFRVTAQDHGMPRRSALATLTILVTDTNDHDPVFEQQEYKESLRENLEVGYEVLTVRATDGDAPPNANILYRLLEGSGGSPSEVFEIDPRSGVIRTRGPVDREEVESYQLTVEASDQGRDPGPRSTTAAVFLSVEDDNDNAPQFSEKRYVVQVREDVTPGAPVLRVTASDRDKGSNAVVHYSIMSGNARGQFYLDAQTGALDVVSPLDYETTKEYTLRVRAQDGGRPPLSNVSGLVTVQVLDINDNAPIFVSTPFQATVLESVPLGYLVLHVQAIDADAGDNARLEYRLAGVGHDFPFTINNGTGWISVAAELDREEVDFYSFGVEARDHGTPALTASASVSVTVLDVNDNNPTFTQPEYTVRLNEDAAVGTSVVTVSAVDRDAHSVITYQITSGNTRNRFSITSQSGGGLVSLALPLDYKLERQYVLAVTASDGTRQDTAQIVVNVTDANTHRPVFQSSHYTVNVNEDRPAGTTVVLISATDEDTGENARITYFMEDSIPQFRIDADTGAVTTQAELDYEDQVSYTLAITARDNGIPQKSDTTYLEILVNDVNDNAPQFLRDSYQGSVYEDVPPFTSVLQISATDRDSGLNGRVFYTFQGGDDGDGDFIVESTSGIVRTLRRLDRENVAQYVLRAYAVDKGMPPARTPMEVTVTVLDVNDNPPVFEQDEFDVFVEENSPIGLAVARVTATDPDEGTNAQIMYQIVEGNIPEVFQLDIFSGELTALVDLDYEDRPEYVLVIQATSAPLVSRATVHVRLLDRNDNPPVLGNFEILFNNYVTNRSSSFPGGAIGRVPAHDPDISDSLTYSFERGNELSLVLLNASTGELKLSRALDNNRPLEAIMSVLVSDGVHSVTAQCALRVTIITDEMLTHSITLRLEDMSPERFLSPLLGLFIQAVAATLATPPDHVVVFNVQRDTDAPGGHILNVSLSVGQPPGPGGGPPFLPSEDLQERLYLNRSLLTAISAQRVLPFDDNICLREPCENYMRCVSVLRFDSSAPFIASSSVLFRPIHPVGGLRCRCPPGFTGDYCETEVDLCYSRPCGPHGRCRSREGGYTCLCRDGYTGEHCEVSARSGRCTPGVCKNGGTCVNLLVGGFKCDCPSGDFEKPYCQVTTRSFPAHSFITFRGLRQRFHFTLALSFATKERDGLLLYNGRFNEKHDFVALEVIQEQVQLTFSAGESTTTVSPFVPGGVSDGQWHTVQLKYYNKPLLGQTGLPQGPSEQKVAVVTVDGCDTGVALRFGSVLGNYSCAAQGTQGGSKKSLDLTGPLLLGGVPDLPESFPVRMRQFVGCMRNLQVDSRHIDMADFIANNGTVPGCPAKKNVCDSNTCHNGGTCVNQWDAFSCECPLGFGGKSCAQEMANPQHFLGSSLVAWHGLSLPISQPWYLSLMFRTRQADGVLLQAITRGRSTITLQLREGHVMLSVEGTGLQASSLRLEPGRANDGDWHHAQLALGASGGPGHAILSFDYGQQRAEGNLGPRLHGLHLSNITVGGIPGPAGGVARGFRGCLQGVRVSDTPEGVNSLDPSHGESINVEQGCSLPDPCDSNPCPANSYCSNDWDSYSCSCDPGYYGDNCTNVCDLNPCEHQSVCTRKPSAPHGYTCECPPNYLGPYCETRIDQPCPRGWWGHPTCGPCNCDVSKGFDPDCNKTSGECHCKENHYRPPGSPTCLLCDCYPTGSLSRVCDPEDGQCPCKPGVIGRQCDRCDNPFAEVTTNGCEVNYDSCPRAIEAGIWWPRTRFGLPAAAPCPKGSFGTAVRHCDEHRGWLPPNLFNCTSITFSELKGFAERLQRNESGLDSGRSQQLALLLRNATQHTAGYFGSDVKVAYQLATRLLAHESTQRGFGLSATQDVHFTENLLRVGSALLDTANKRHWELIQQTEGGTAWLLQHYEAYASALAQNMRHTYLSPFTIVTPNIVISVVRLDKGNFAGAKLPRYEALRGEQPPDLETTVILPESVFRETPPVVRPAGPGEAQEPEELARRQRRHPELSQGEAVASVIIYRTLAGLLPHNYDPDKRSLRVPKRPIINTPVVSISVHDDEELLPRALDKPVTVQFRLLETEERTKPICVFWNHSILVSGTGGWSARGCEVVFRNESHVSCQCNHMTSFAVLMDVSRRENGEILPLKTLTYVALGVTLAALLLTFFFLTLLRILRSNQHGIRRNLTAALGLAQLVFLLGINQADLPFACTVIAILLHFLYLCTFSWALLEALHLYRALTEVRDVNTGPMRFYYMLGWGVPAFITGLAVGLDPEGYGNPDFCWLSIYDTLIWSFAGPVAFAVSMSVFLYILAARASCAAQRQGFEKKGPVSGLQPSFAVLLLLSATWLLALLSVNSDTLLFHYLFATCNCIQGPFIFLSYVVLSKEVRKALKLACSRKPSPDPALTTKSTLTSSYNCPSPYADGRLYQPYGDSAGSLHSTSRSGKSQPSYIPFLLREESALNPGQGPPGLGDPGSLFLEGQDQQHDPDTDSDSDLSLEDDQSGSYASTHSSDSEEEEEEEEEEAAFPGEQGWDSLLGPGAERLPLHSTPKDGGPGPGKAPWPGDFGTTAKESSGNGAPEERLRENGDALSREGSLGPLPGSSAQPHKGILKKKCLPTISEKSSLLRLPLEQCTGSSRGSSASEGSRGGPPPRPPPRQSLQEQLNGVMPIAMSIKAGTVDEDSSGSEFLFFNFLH
Sequence of UniProt P17987 (P17987 whole entry): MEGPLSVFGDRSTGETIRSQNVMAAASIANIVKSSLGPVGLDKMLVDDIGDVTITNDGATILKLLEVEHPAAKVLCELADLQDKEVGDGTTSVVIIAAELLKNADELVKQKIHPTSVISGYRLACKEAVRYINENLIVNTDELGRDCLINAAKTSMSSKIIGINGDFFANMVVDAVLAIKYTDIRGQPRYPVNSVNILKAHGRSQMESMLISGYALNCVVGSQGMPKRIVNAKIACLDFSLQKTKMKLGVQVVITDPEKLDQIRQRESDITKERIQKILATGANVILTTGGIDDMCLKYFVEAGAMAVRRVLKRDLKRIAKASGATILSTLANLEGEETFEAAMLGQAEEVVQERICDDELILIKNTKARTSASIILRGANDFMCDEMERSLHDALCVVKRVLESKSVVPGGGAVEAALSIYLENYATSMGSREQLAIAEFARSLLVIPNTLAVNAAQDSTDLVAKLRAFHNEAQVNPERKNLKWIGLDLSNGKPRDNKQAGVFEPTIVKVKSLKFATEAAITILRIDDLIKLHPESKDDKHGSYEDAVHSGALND
Sequence of UniProt Q9ULV4 (Q9ULV4 whole entry): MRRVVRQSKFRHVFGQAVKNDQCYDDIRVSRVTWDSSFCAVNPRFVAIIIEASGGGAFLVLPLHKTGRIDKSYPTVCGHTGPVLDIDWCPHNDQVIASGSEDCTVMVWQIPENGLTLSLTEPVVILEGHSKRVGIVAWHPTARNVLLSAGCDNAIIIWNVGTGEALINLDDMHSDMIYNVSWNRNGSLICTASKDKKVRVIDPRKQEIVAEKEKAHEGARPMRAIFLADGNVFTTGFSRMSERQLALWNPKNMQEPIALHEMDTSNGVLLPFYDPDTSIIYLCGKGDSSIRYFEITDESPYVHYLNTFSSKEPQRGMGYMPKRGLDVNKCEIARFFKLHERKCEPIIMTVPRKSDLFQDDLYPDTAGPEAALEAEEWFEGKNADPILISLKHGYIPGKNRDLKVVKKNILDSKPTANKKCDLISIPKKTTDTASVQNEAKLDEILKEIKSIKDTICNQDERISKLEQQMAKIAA
Sequence of UniProt Q07065 (Q07065 whole entry): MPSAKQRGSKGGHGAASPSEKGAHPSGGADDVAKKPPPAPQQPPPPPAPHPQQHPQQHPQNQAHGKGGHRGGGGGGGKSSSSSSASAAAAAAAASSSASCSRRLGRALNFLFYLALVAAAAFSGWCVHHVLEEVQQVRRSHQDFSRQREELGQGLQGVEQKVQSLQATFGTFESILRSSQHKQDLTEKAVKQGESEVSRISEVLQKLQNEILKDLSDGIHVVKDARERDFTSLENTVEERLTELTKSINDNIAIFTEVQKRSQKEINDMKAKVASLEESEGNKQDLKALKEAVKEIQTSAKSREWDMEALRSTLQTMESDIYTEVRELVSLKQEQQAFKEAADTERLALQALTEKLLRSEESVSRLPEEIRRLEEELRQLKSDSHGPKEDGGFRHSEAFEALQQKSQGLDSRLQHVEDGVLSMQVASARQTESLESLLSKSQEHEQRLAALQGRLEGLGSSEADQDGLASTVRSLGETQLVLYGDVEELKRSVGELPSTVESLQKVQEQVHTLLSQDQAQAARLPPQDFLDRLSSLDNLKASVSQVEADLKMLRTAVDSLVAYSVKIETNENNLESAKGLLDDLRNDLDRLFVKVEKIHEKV

Lysine labeling ratio R10:1, active:
CORO1C (lysine site: K329) (UniProt Q9ULV4) 1.19
IGF1R (lysine site: K667) (UniProt P08069) 1.28
ITGAV (lysine site: K581) (UniProt P06756) 0.709
EFNB2 (lysine site: K163) (UniProt P52799) 1.53
UniProt P83881 (lysine site: K38) 1.61
UniProt P21589 (lysine site: K471) 1.6
NUMA1 (lysine site: K284) (UniProt Q14980) 2
SERBP1 (lysine site: K76) (UniProt Q8NC51) 1.17
UniProt Q86UP0 (lysine site: K324) 1.82

Lysine labeling ratio R10:1, inactive:
TKT (lysine site: K16) (UniProt P29401) 2.68
UniProt P21589 (lysine site: K67) 2.8
CNP (lysine site: K101) (UniProt P09543) 2.62
PIEZO1 (lysine site: K113) (UniProt Q92508) 4.13
UniProt P61160 (lysine site: K253) 3.35
CLMP (lysine site: K172) (UniProt Q9H6B4) 4.28
RPL4 (lysine site: K120) (UniProt P36578) 3.18
WNT5A (lysine site: K171) (UniProt P41221) 3.57
HSPD1 (lysine site: K250) (UniProt P10809) 2.65
UniProt P48060 (lysine site: K200) 3.31
MSLN (lysine site: K299) (UniProt Q13421) 3.1
NCL (lysine site: K545) (UniProt P19338) 3.2
TCP1 (lysine site: K199) (UniProt P17987) 4.14
PDCD6IP (lysine site: K374) (UniProt Q8WUM4) 5.72
SPTBN1 (lysine site: K1884) (UniProt Q01082) 4.5
UniProt P60866 (lysine site: K67) 2
UniProt Q9UHA4 (lysine site: K12) 3.79
TXLNA (lysine site: K256) (UniProt P40222) 3.67
CKAP4 (lysine site: K223) (UniProt Q07065) 2.5
RUVBL2 (lysine site: K427) (UniProt Q9Y230) 2.02
LAMB1 (lysine site: K1746) (UniProt P07942) 3.26
EPHA2 (lysine site: K468) (UniProt P29317) 3.11
THRAP3 (lysine site: K519) (UniProt Q9Y2W1) 3.8
CELSR2 (lysine site: K2183) (UniProt Q9HCU4) 4.05
EPHB4 (lysine site: K267) (UniProt P54760) 3.27
UniProt Q15697 (lysine site: K143) 2.8
UniProt P46781 (lysine site: K11) 4.03
PTPRF (lysine site: K1103) (UniProt P10586) 7.4
DYNC1H1 (lysine site: K2239) (UniProt Q14204) 6.84
CD58 (lysine site: K62) (UniProt P19256) 5.48
HNRNPM (lysine site: K145) (UniProt P52272) 2.08

— the supplement of paper PMC11001985
